TDP1 cell CPT: DT40-hTDP1 cell growth loss with CPT; actives 12% (n = 420,000); AID 686979; chicken DT40 Tdp1-/-;hTDP1 cells + 20 nM CPT, ATP luminescence, 48 h; Potency, µM (highest dose often 46.2 µM), for inactives: at the top dose activity change, negative = growth inhibition, usual class: inhibitors; further: nearly all actives have a fitted effect of over 55% in size
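Chicken DT40 Tdp1-/- cells complemented with human TDP1, 400 cells/well, exposed to compounds plus 20 nM camptothecin for at least 48 h at 37 C; viability read as ATP content by CellTiter-Glo luminescence.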
TDP1 cell noCPT: qHTS for Inhibitors of human tyrosyl-DNA phosphodiesterase 1 (TDP1): qHTS in cells in absence of CPT | DT40 Tdp1-/- hTDP1 cells, no CPT, ATP luminescence, 48 h | Potency, µM (top dose mostly 46.2 µM), for the others: at the top dose activity change, negative = growth inhibition, actives largely listed as inhibitors | actives 15% (n = 420,000); further: nearly all actives have a fitted effect of over 55% in size
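A cellular qHTS used chicken DT40 cells lacking endogenous Tdp1 but carrying stably transfected human TDP1. Compounds were applied without camptothecin, and cell growth kinetics were judged by ATP-dependent luminescence after ≥48 hr.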
GCN5L2 inh: GCN5L2 (KAT2A) acetyltransferase inhibition; actives 0.21% (n = 390,000); GCN5L2 HAT assay, ThioGlo1 CoA-SH fluorescence; Potency, µM (highest dose often 58.9 µM), inactives show at the top dose activity change, negative = inhibition, hits mostly inhibitors; Q92830
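Preincubate 20nM GCN5L2 with compound 15 min, RT → add 50uM ThioGlo1 + 75uM H3(1-25) + 70uM acetyl-CoA → read fluorescence 0 and 20 min. Primary qHTS; fluorescent artifacts likely.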
VDR inhibitor: inhibitors of human vitamin D receptor; Potency, µM, inactives show max response, negative = inhibition, most hits filed as inhibitors; AID 504847; VDR-SRC2-3 peptide fluorescence polarization, 2 h; actives 0.93% (n = 400,000)
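Fluorescence polarization assay measuring small-molecule disruption of VDR binding to the coregulator peptide SRC2-3. Compounds were pin-transferred (23 nl) into the reagent mix and incubated 2 h at room temperature before reading.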
TDP1 block: blocks human tyrosyl-DNA phosphodiesterase 1; recombinant TDP1, AlphaScreen DNA substrate cleavage; Potency, µM (titrated, usually from 130 µM), without a hit: at the top dose activity change, negative = inhibition, hits mostly inhibitors; actives 0.28% (n = 350,000); AID 485290; further: nearly all actives have a fitted effect of over 40% in size
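Recombinant human Tdp1 (E. coli-expressed, 1 nM final) preincubated with compounds 15 min at room temperature, then 5'-biotin/3'-phosphotyrosine-FITC DNA substrate (15 nM final) added for 5 min. AlphaScreen beads (10 ug/ml final) added 10 min; cleavage lowers signal.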
PLK1 PBD block: PLK1 (human) polo-box domain binding inhibition; actives 2.8% (n = 360,000); P53350; Plk1 PBD binding of FITC phosphopeptide, fluorescence polarization; Potency, µM, for inactives: max response, negative = inhibition, hits mostly inhibitors; AID 720504; further: series mostly up to about 57 µM; nearly all actives have a fitted effect of over 65% in size
Target sequence (P53350 whole entry, looked up, the tested form may be a part): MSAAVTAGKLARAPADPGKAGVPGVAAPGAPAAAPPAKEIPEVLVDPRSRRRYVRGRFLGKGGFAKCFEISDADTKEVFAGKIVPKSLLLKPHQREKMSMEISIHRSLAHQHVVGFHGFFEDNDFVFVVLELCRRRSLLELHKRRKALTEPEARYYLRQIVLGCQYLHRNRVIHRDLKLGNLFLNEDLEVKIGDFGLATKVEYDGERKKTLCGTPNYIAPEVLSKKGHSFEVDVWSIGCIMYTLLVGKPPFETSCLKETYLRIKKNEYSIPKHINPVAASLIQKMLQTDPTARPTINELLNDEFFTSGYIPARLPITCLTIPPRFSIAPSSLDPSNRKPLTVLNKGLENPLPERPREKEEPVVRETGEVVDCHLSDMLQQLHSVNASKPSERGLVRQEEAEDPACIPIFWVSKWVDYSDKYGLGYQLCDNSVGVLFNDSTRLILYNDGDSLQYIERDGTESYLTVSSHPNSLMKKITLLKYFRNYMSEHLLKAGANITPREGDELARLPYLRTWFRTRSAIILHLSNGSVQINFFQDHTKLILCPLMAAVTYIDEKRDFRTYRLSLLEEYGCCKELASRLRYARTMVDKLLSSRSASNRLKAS
An asterisk follows results filed as active; ? = inconclusive; nt = no result shown; [ ] = another dose, or the depositor's remark. Most compounds without a hit are left out; they make up all but 18% or so of the library. The call rests on the fitted dose curve; in most records, active means well fitted curve in the direction sought with a large enough effect; inconclusive means small, poorly fitted or top-dose-only effect, or another doubt; inactive means no such curve, though single readings can be large; an effect the other way counts as inactive or inconclusive. On the % scale 0 is the no-effect control and ±100 the full control effect; potency means the concentration at half of the fitted maximal effect.

SMILES | TDP1 cell CPT | TDP1 cell noCPT | GCN5L2 inh | VDR inhibitor | TDP1 block | PLK1 PBD block
COC(=O)c1cc(C)nc(Nc2nc(C(N)Cc3ccc(Cl)cc3)cs2)n1 (centres undefined) | ? | ? | nt | nt | nt | -14.0%
CCC(C(=O)Nc1cccc(-c2cn3cccnc3n2)c1)c1ccccc1 (centres undefined) | ? | ? | -13.1% | 15.6% | 5.5% | nt
CCOC(=O)N1CCN(c2ccnc3cc(Cl)ccc23)CC1 | ? | 14.6µM* | -6.2% | 1.2% | 9.8% | -6.3%
Cc1cc(Cl)ccc1-c1nc(NCc2ccccc2)nc2ccsc12 | ? | ? | nt | nt | nt | -4.8%
COc1cccc(NC(=O)C(=O)NCCC2CCCCN2S(=O)(=O)c2cccs2)c1 (centres undefined) | ? | 16.4µM* | -4.2% | -18.0% | 0.3% | -5.1%
CCCOc1ccc(C(=O)Nc2cccnc2)cc1 | ? | ? | -4.9% | 0.4% | nt | -1.4%
COc1ccc(NC(=O)Nc2nnc(N3CCCCCC3)s2)c(OC)c1 | ? | 18.4µM* | -0.6% | 27.2% | 11.4% | nt
COc1cc(OC)cc(C(=O)Nc2ccccc2-c2nnn(CC(N)=O)n2)c1 | 2.6% | -8.6% | 0.6% | -10.7% | 0.0% | -4.5%
S=C(NCc1ccccc1)Nc1cccc2cnccc12 | 11.6µM* | 18.4µM* | -0.5% | -23.3% | 5.3%[0.0935 µM] | ?
Cc1ccc(NC(=O)c2cc(-c3ccccc3)nn2-c2ccccc2)c(Br)c1 | 14.6µM* | ? | -9.6% | -6.6% | 0.0% | -1.2%
O=C(CSc1nncn1-c1ccccc1)N1CCCC1 | -4.8% | -4.8% | -2.0% | 27.1% | nt | -14.1%
Cc1ccc(S(=O)(=O)c2ccc([N+](=O)[O-])cn2)cc1 | 0.461µM* | 0.517µM* | -0.1% | 25.1µM* | nt | ?
CC1(C(=O)Nc2cnc3ccccc3c2)CCN1Cc1ccc2ccccc2c1 (centres undefined) | 14.6µM* | ? | nt | nt | nt | -0.4%
Cc1ccc(C)c(NC(=O)/C(C#N)=C/c2ccc(C(C)C)cc2)c1 | ? | ? | -5.6% | -23.5% | -0.6% | nt
CCOC(=O)c1c(-c2ccccc2Cl)csc1NC(=O)c1cc(S(=O)(=O)N2CCOCC2)ccc1C | 10.3µM* | 7.31µM* | -8.9% | -13.4% | -2.7% | 10.6µM*
Cc1cccc2c1-c1sc(C(=O)Nc3ccccc3N3CCN(C)CC3)cc1CO2 | 18.4µM* | 18.4µM* | -20.8% | -3.8% | 2.6% | -7.1%
Cc1cc(C)n(-c2nc(C)c(C)c(=O)n2CC(=O)Nc2cccc([N+](=O)[O-])c2)n1 | ? | 16.4µM* | 2.2% | -0.3% | 2.6% | nt
O=C(CN(C(=O)CNC(=O)c1cccs1)c1ccc(F)cc1)NC1CCCCC1 | 3.4% | -8.5% | -2.8% | -16.6% | 0.8% | 1.4%
Cc1cc(C)c2nc(NNC(=O)c3ccc(S(=O)(=O)N4CCc5ccccc5C4)cc3)sc2c1 | 5.17µM* | 4.61µM* | -13.4% | 7.2% | 0.0% | -1.3%
O=C(CCCn1ccc2cc(S(=O)(=O)N3CCCC3)ccc21)NCc1ccc(Cl)cc1 | 4.61µM* | 2.31µM* | -14.0% | 4.8% | 5.6% | nt
COc1cccc(Nc2ncc3nc(-c4cn(C)c5ccccc45)c(=O)n(C[C@H]4CCCO4)c3n2)c1 | -3.8% | 13.5% | -12.7% | 3.9% | nt | nt
Cc1cccc(N(C)C(=O)Cc2c(C(=O)O)[nH]c3ccccc23)c1 | ? | ? | -3.8% | 13.7% | 2.9% | nt
O=C(Oc1cccc(/C=N/Nc2nc(Nc3ccccc3)nc(N3CCOCC3)n2)c1)c1ccco1 | 20.6µM* | 23.1µM* | -11.3% | -21.2% | 5.1% | -15.4%
CC(C)C(=O)NC1CC(=O)N(c2ccc3c(c2)OCCO3)C1 (centres undefined) | -9.7% | -5.5% | 0.0% | 5.4% | 2.6% | nt
Cc1cccc(NC(=O)C2CCN(S(=O)(=O)c3ccc4[nH]c5c(c4c3)CCCCC5)CC2)c1 | 20.6µM* | ? | -20.7% | 3.2% | 5.3% | nt
SMILES | TDP1 cell CPT | TDP1 cell noCPT | GCN5L2 inh | VDR inhibitor | TDP1 block | PLK1 PBD block
Cc1cc(C)c(NC(=O)c2cccc3c2C(=O)N(C2CCCCC2)C3)c(C)c1 | ? | 16.4µM* | -27.6% | 3.0% | 1.9% | -7.1%
COc1ccc(OCCN2CCC(C(=O)NC(C)c3cccc4ccccc34)CC2)cc1 (centres undefined) | ? | ? | nt | nt | nt | -10.2%
COc1ccccc1NC(=O)c1sc(NC(=O)c2ccco2)c(C#N)c1C | -17.4% | -19.7% | 3.7% | -3.4% | 3.8% | -10.6%
CCN(CC)CCn1c(NCc2cccc(OC)c2)nc2ccccc21 | ? | ? | -5.6% | 0.9% | 3.3% | -6.4%
COC(=O)c1ccccc1NC(=O)c1ccc(CN2CC(=O)N3CCCCC3C2=O)cc1 (centres undefined) | ? | ? | -3.0% | 9.6% | 6.2% | nt
COc1ccc(/C=C/C(=O)OCC(=O)Nc2cc(C(F)(F)F)ccc2Cl)cc1 | ? | 11.6µM* | 3.0% | 1.6% | 3.2% | -1.6%
CCn1c(=O)cc(SCC(=O)NCCc2ccc(OC)cc2OC)c2ccccc21 | ? | 23.1µM* | -9.3% | 1.4% | 8.8% | nt
Cc1ccc(OCCCn2c(C3CC(=O)N(c4cccc(Cl)c4)C3)nc3ccccc32)c(C)c1 (centres undefined) | -99.7% | 9.2µM* | -6.8% | 8.2% | 0.0% | nt
CCCCN(CCCC)Cc1cc2ccccc2c2c1COC2 | 13µM* | ? | -5.8% | 6.6% | 2.0% | 1.5%
Cc1ccc(S(=O)(=O)N2C[C@]3(O)C[C@@H]4C(=O)N(c5ccccc5)C(=O)[C@@H]4C[C@]3(OC(=O)Nc3c(C)noc3C)C2)cc1 | -3.2% | -5.0% | nt | nt | nt | -12.9%
Cc1ccc(OCCn2c(C)nc3ccccc32)cc1 | ? | ? | 2.9% | 15.2% | nt | 0.9%
Cc1nc(SCC(=O)N2c3ccccc3NC(=O)CC2C)c2c(C)c(C)sc2n1 (centres undefined) | ? | ? | -3.0% | -22.2% | -0.4% | -25.8%
CS(=O)(=O)N1CCC2(CCN(C(=O)Nc3cccc(F)c3)CC2)CC1 | -5.8% | -25.8% | -4.0% | 0.1% | nt | nt

Screening results from PubChem BioAssay.
